The record followed here is PubChem BioAssay (NCATS).

Experiment [1] can be described thus: qHTS Assay for Identifying Gametocytocidal Compounds (AID 743244; active means well fitted curve in the direction sought with a large enough effect; an effect the other way counts as inactive or inconclusive; further: potency means the concentration at half of the fitted maximal effect;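 on max response: on the % scale 0 is the no-effect control and ±100 the full control effect; actives lower the fluorescent signal which means gametocytes are killed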). The settings on record: P. falciparum 3D7 stage III-V gametocytes, alamarBlue, 72 h; max response: stronger effect = lower value. The procedure, abridged: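 Viability read-out was resazurin reduction (alamarBlue, 24 h) measured at Ex 525/Em 598 nm. Beforehand, late-stage (III-V) 3D7 P. falciparum gametocytes at 20,000 cells/well were incubated with compound 72 h at 37C under 5% CO2.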
(In general: qHTS replaces the single test concentration by a dilution series.)

The conditions of experiment [2]: Ebola virus entry assay, green fluorescence channel.
For experiment [3] the following is noted: Ebola virus entry assay, blue channel fluorescence.
For experiment [4] the following is noted: Ebola virus entry assay, ratio channel.
Experiment [5] has as its target T1, Hexokinase-4 (Homo sapiens) + Glucokinase regulatory protein (Homo sapiens) (UniProt P35557+Q14397). Nature of the experiment: qHTS assay for inhibitors of recombinant human GCK-GKRP interaction: ADP-Glo assay (AID 743206; active means well fitted curve in the direction sought with a large enough effect; an effect the other way counts as inactive or inconclusive;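 further: plate controls were DMSO plus enzyme for no effect and no enzyme for full effect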). In outline:
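Pin-transferred compounds meet a 15 nM GST-GCK/15 nM FLAG-GKRP/2 uM S6P mix (dispense concentrations). ATP is then added to 0.4 mM final with 5 mM glucose, and the reaction runs 60 min at room temperature. ADP is quantified luminescently.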

In experiment [6] the target is T1, Hexokinase-4 (Homo sapiens) + Glucokinase regulatory protein (Homo sapiens). Nature of the experiment: qHTS assay for inhibitors of recombinant human GCK-GKRP interaction: HTRF assay (AID 743207; active means well fitted curve in the direction sought with a large enough effect; an effect the other way counts as inactive or inconclusive;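 further: 0% = DMSO with GCK present and -100% = DMSO wells lacking GCK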). The procedure, abridged: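 GST-GCK and FLAG-GKRP (5 nM each) were combined with 2 uM S6P in pH 7.1 Hepes/MgCl2/KCl/DTT buffer, then compound and anti-FLAG XL665/anti-GST K antibodies were added. After 60 min at room temperature, HTRF 665/615 nm emission was read.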

The nature of experiment [7]: qHTS assay for small molecule agonists of the antioxidant response element (ARE) signaling pathway measured by Nrf2-dependant transcriptional activity (AID 720636; active means well fitted curve in the direction sought with a large enough effect in the repeat runs; an effect the other way counts as inactive or inconclusive;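 further: HepG2 cells with an ARE-driven luciferase reporter; % of control where 0% means no effect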). In outline:
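Cells: ARE-luc HepG2 with Nrf2-responsive luciferase. Medium contained 1% dialyzed FBS. Compound exposure lasted 16 hr at 37 C and 5% CO2, followed by ONE-Glo luciferase detection.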

A short description of experiment [8]: qHTS profiling for inhibitors of Plasmodium falciparum (3D7) proliferation (AID 743322).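 Further: infected erythrocytes exposed to compound for 72 h before lysis; 100% = DMSO vehicle wells and 0% = 0.29 µM artemisinin.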 The settings on record: P. falciparum 3D7 proliferation; at 28.7 µM (top of the series). The procedure, abridged: (§1)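 Parasite DNA was quantified by SYBR Green I fluorescence (ex 485, em 535 nm) after overnight lysis in saponin/Triton buffer at room temperature. Cultures at 0.3% parasitemia and 2.5% hematocrit were first exposed to compound for 72 h at 37 C; signals were normalised to artemisinin (0.29 uM) and vehicle wells.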

A short description of experiment [9]: qHTS profiling for inhibitors of Plasmodium falciparum (DD2) proliferation (AID 743323). The settings on record: lower = more inhibition; at 28.7 µM (top of the series). The procedure, abridged:
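1536-well qHTS; infected RBCs 0.3% parasitemia/2.5% Hct final; cpd 72 h 37 C 5% CO2; lysis buffer + SYBR Green I, o/n RT dark; FI 485/535; norm. to 0.29 uM artemisinin and DMSO, plate-stack corrected.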

Experiment [10] in a line: qHTS profiling of the MIPE4 collection as inhibitors of Plasmodium falciparum (3D7) proliferation (AID 743344).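 Further: scaled between DMSO vehicle wells and 0.29 µM artemisinin as full inhibition.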 The settings on record: P. falciparum 3D7 in erythrocytes, SYBR Green DNA fluorescence, 72 h; at 28.5 µM (top of the series) unless noted. In outline:
as §1

Experiment [11] can be described thus: qHTS profiling of the MIPE4 collection as inhibitors of Plasmodium falciparum (DD2) proliferation (Rep 2) (AID 743346). The settings on record: P. falciparum Dd2 in erythrocytes, SYBR Green DNA, 72 h; at 28.5 µM (top of the series) unless noted. The procedure, abridged: as §1
Experiment [12] is described as follows: qHTS profiling of the MIPE4 collection as inhibitors of Plasmodium falciparum (HB3) proliferation (AID 743347).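 Further: plate controls were DMSO vehicle wells for no effect and artemisinin wells for full effect.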 The settings on record: P. falciparum HB3 in erythrocytes, SYBR Green DNA, 72 h; at 28.5 µM (top of the series) unless noted. In outline: as §1
The nature of experiment [13]: qHTS assay for cell viability of HEK293 cells (AID 743288; active means well fitted curve in the direction sought with a large enough effect; an effect the other way counts as inactive or inconclusive; further: nearly all actives have a fitted effect of over 50% in size; further: potency means the concentration at half of the fitted maximal effect; on max response: on the % scale 0 is the no-effect control and ±100 the full control effect). The settings on record: ATP luminescence (CellTiter-Glo), 18 h; max response: stronger effect = lower value. In outline: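 After 18 h compound exposure at 37 C, parental HEK293 cells (2,000/well) are lysed with CellTiter-Glo and luminescence is read following 30 min at room temperature.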

SMILES strings stand for the structures. Several values for one entry are separate records, joined by “and”; a condition that tells them apart may be missing. Equal entries are not always repeated. Inconclusive results are not listed. For some assays here: Entries with a potency or affinity are not part of this list. Activity calls are given as the source filed them. Unless noted, how the calls were made is not given here.
Wherever efficacy is given: 0% is about no effect.

T1 sequence (P35557 whole entry, looked up): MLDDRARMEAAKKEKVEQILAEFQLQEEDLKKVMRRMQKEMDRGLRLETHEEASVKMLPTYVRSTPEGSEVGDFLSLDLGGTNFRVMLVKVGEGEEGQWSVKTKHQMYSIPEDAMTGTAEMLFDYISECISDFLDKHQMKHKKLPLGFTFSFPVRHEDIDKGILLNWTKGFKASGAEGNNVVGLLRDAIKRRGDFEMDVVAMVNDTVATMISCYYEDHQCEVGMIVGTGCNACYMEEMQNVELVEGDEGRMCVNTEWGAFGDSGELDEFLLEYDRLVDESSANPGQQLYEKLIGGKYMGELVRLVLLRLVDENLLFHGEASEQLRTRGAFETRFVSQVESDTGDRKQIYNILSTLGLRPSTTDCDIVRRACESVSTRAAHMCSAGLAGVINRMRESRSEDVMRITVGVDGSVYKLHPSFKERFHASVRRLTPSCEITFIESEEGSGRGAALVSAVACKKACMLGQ
T1 sequence (Q14397 whole entry, looked up): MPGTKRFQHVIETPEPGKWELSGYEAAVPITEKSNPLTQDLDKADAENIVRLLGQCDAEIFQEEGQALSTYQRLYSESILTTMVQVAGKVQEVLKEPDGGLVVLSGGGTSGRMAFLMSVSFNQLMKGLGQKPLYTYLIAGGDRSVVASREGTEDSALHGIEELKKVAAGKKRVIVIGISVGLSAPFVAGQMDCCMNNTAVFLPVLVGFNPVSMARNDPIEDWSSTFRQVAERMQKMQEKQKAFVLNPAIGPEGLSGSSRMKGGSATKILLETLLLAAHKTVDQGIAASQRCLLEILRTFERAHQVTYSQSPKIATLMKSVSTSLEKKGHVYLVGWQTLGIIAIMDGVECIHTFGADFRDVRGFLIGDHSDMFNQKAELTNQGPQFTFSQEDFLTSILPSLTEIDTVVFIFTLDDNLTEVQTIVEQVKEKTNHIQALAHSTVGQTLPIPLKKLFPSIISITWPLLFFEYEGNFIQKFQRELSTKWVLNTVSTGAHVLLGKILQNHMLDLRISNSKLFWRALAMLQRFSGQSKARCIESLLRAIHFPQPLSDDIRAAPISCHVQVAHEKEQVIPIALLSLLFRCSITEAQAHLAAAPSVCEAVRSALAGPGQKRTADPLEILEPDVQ

Regarding `O=C(O)c1ccc2[nH]cc(CCCCN3CC=C(c4ccccc4)CC3)c2c1`, the max response in experiment [1] was -6.11% (inactive). For the same compound, the efficacy in experiment [2] was 28% (inactive). For the same compound, the outcome in experiment [3] and in [4] was inactive.
Usually AC50 stands for the concentration at which the activity in the assay is half-maximal. With `CCCN1CCC[C@@H]2Cc3nc(N)ncc3C[C@H]21`, the result in [5], in [6] and in [4] was inactive. Moreover, the max response in experiment [1] was 3.72% (inactive) and 1.86% (inactive). For the same compound, in experiment [2], the efficacy is 40.4% (inactive). For the same compound, the AC50 in experiment [3] was 39.8 µM (active).
For the compound `O=[N+]([O-])c1cc([As](=O)(O)O)ccc1O`, the Potency in [1] is 3.98 µM (active). Moreover, the efficacy in experiment [2] was -13% (inactive). The outcome in [3] and in [4] was inactive.
For the compound `C=C(C)[C@H]1Cc2c(ccc3c2O[C@@H]2COc4cc(OC)c(OC)cc4[C@@H]2C3=O)O1`, the Potency entry in experiment [7] is “inactive”. Further, the outcome in [5] and in experiment [6] was inactive. For the same compound, the max response in experiment [1] is 2.33% (inactive) and 3.94% (inactive). The same compound gave a remaining parasite growth % (stronger effect = lower value) in experiment [8] of 82.1%. Also, the activity, percent of control in [9] worked out at 97.6%. The compound further registered a parasite growth, % of DMSO control in [10] of 86.6%. The parasite growth, % of control (lower = inhibition) in experiment [11] was determined as 35.5%. In experiment [12], this compound came in with a growth, % of control of 90.3%. In [2], the efficacy was 120% (inactive). Also, the AC50 in experiment [3] was 10 µM (active); in experiment [4] it was 8.91 µM (active).
`CN1C(=S)CN=C(c2ccccc2)c2cc(Cl)ccc21`: in experiment [1], the max response was -6.22% (inactive). Also, the efficacy in experiment [2] was 37% (inactive). The call in [3] and in experiment [4] was inactive.
With `CC(=O)[C@H]1CC[C@H]2[C@@H]3CC[C@H]4C[C@H](O)CC[C@]4(C)[C@H]3C(=O)C[C@]12C`, the result in experiment [5], in experiment [6], in experiment [3] and in experiment [4] was inactive. Moreover, the max response in experiment [1] was -4.24% (inactive) and 9.55% (inactive). Besides, the efficacy in [2] is -24.6% (inactive).
For `CC[C@@H](CO)NC(=O)[C@@H]1C=C2c3cccc4[nH]cc(c34)C[C@H]2N(C)C1`, the outcome in [5] and in experiment [6] was inactive. Moreover, in experiment [2], the efficacy is -16.2% (inactive). In addition, the AC50 in [3] is 7.94 µM (active); in experiment [4] it was 10 µM (active).
With `CC(=O)[C@H]1CC[C@H]2[C@@H]3CC[C@H]4C[C@](C)(O)CC[C@]4(C)[C@H]3CC[C@]12C`, the result in experiment [5], in experiment [6], in experiment [3] and in experiment [4] was inactive. For the same compound, in experiment [1], the max response is -7.05% (inactive) and 9.26% (inactive). Also, the efficacy in experiment [2] was 28.4% (inactive).
Take `NN=C(N)N`: the result in experiment [5], in experiment [6], in experiment [3] and in [4] was inactive. Also, the max response in experiment [1] is 9.75% (inactive) and 23.5% (inactive). Moreover, the efficacy in [2] is -37.7% (inactive).
Turning to `C[C@@H]1O[C@@H](O[C@H]2C[C@@H](O)[C@]3(CO)[C@H]4[C@H](O)C[C@]5(C)[C@@H](C6=CC(=O)OC6)CC[C@]5(O)[C@@H]4CC[C@]3(O)C2)[C@H](O)[C@H](O)[C@H]1O`, the Potency entry in [7] is “inactive”. The result in [5] and in experiment [6] was inactive. For the same compound, in [1], the max response is -6.85% (inactive) and -3.14% (inactive) and -2.93% (inactive). For the same compound, the Potency in experiment [13] was 0.0631 µM (active). This compound also gave a parasite growth, % of DMSO control in experiment [10] of 81.9%. For the same compound, in [11], the parasite growth, % of control (lower = inhibition) came to 124%. This compound yielded a growth, % of control in experiment [12] of 101%. Moreover, the efficacy in experiment [2] is -93.6% (inactive). Moreover, the AC50 is 8.91 µM (active) in experiment [3] and 0.708 µM (active) in [4].
As for `CCCC1CCCCN1` (configuration not stated), in experiment [1], the max response is -2.88% (inactive). In addition, in experiment [2], the efficacy is -19.4% (inactive). Besides, the call in experiment [3] and in [4] was inactive.
Regarding `CCC1(C2=NCCN2)Cc2ccccc2O1` (configuration not stated), the outcome in experiment [5], in experiment [6], in experiment [3] and in experiment [4] was inactive. In experiment [1], the max response was -5.65% (inactive) and 15.9% (inactive). The efficacy in experiment [2] is 28% (inactive).
As for `Cc1cc2c(C(C)C)c(O)c(O)c(C=O)c2c(O)c1-c1c(C)cc2c(C(C)C)c(O)c(O)c(C=O)c2c1O`, the Potency result in experiment [7] was “inactive”. For the same compound, the max response in [1] is 0.673% (inactive). Besides, the efficacy in experiment [2] was 104% (inactive). Moreover, the AC50 in experiment [3] was 39.8 µM (active). For the same compound, the outcome in [4] was inactive.
Consider `Nc1ccncc1`, for which, in experiment [7], the Potency entry was “inactive”. Also, the result in [5], in [6], in [3] and in experiment [4] was inactive. Also, the max response in experiment [1] is 0.934% (inactive) and 25.7% (inactive); in experiment [13], -3.71% (inactive). In experiment [2], the efficacy is -10% (inactive).
Regarding `COc1ccccc1N1CCNCC1`, the outcome in experiment [5], in [6], in experiment [3] and in experiment [4] was inactive. In addition, in experiment [1], the max response is 13.1% (inactive) and 8.67% (inactive). Moreover, in [2], the efficacy was 33.5% (inactive).
As for `Cc1cccc(C)c1NC(=O)CN1CCCC1=O`, the result in experiment [5], in [6], in experiment [3] and in experiment [4] was inactive. In experiment [1], the max response is 12.6% (inactive). Also, the parasite growth, % of DMSO control in [10] was 101%. The parasite growth, % of control (lower = inhibition) in [11] worked out at 129%. For the same compound, the growth, % of control in experiment [12] came out at 89.5%. For the same compound, the efficacy in experiment [2] was -15.1% (inactive).
With `Fc1ccc(C(OCCN2CCN(CCCc3ccccc3)CC2)c2ccc(F)cc2)cc1`, the result in experiment [5] and in experiment [6] was inactive. In experiment [10], this compound displayed a parasite growth, % of DMSO control of 5.99%. In addition, in experiment [11], the parasite growth, % of control (lower = inhibition) was found to be 10.9%. The growth, % of control in experiment [12] was 86.1%. In [2], the efficacy was -187% (inactive). Besides, the AC50 in experiment [3] is 3.98 µM (active); in experiment [4], 2.82 µM (active).
Turning to `C[C@H]1O[C@@H](O[C@H]2[C@@H](O)C[C@H](O[C@H]3[C@@H](O)C[C@H](O[C@H]4CC[C@@]5(C)[C@H](CC[C@@H]6[C@@H]5CC[C@]5(C)[C@@H](C7=CC(=O)OC7)CC[C@]65O)C4)O[C@@H]3C)O[C@@H]2C)C[C@H](O)[C@@H]1O`, the Potency entry in [7] was “inactive”. In addition, the max response in [1] was -3.93% (inactive). For the same compound, the Potency in [13] is 0.0562 µM (active). The efficacy in experiment [2] was -46.6% (inactive). The AC50 in experiment [3] was 1.41 µM (active); in [4], 0.708 µM (active).
For the compound `Cc1ncc(CNC(=O)N(CCCl)N=O)c(N)n1`, the result in experiment [5], in [6], in experiment [3] and in experiment [4] was inactive. In addition, the max response in [1] is -1.52% (inactive) and 11.3% (inactive). The efficacy in experiment [2] is 16.2% (inactive).
